# Source: PubChem BioAssay (NCI)
# About 83,000 compounds went through this panel and 20% of them were active in at least one assay; those are over-represented in the sample as a whole.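 Step 1: grow cells in 96-well plates. Step 2: add test compound at a single concentration. Step 3: incubate 48 h. Step 4: record percent growth.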 A number with no mark means an inactive call. Activity calls are given as the source filed them. The calls were made as follows: active = growth percent below 10; inactive = the rest.
# How the values were obtained:
# Test in all cases: NCI-60 one-dose screen, 48 h (100 = growth as untreated, 0 = no growth, -100 = all killed)
# Details in all cases: 10 µM unless noted
# SK-MEL-2 melanoma = system: SK-MEL-2 melanoma
# EKVX NSCLC = system: EKVX NSCLC
# SN12C renal = system: SN12C renal
# UO-31 renal = system: UO-31 renal
# TK-10 renal = system: TK-10 renal
# ACHN renal = system: ACHN renal
# CAKI-1 renal = system: CAKI-1 renal
# A498 renal = system: A498 renal
# MOLT-4 leukemia = system: MOLT-4 leukemia
# CCRF-CEM leukemia = system: CCRF-CEM leukemia
Compound,growth (SK-MEL-2 melanoma),growth (EKVX NSCLC),growth (SN12C renal),growth (UO-31 renal),growth (TK-10 renal),growth (ACHN renal),growth (CAKI-1 renal),growth (A498 renal),growth (MOLT-4 leukemia),growth (CCRF-CEM leukemia)
COc1cc(-c2n/c(=C\c3c(O)[nH]c4ccc(Cl)cc34)cc3c2=Nc2ccccc2-3)cc(OC)c1OC,36%,38.6%,-27.5% (active),-54.3% (active),-7.12% (active),-44.8% (active),13.2%,52.4%,10.2%,
Cn1c(=O)c2[nH]c(NN)nc2n(C)c1=O,105%,120%,108%,90.8%,107%,105%,96%,109%,96.1%,92.4%
CC1CC2Oc3ccc(Cl)cc3C(=O)N2O1 (centres undefined),98.6%,109%,105%,92.9%,96.8%,102%,97.1%,86.9%,105%,
CC1(C)CC(=O)CC2(C1)N=C(N)Nc1nc3ccccc3n12 (centres undefined),100%,102%,100%,96.6%,105%,91.9%,105%,99.7%,82.3%,93%
Cc1c(Cl)cc(-n2c(=O)c3ccccc3c3ccccc3c2=O)cc1Cl,98.3%,97%,85.2%,65.3%,111%,101%,80.9%,141%,95.5%,
Cc1ccc(-n2c(-c3ccccc3)c(-c3ccccc3)c3c(SCC(=O)n4[nH]c(N)cc4=O)ncnc32)cc1,108%,87.2%,99.2%,71.9%,104%,91.2%,88.4%,114%,87.3%,
Cc1ccc(N(C(=O)CCc2c[nH]c3ccccc23)[C@H](C(=O)Nc2ccc(Cl)cc2)c2cccc([N+](=O)[O-])c2)cc1,105%,93%,87.2%,47.4%,116%,61%,80.5%,58.6%,70.8%,
COc1ccc(-c2nc3c(N)c(CO)c(C)nc3o2)cc1,105%,95.7%,106%,88.7%,85%,112%,97%,-10.8% (active),96.3%,
O=C(c1ccccc1)N1N=C(c2ccccc2)CC1c1nnc2n(Cc3ccccc3)c(=O)c3c4c(sc3n12)CCCC4 (centres undefined),77.6%,102%,120%,84.4%,111%,99.8%,99.3%,114%,88.8%,
C=CCOC1=CC(=O)c2ccccc2C1=O,60.5%,116%,82.9%,74.2%,113%,83%,101%,74.6%,65.8%,
COc1ccc(-c2csc(C3=C(O)CN(CCCN4CCCC4=O)C3=N)n2)cc1OC,99.2%,97.5%,105%,83.8%,127%,103%,103%,100%,81%,
CC1(C)CC[C@]2(C(=O)N3CCOCC3)CC[C@]3(C)C(=CC[C@@H]4[C@@]5(C)CC[C@H](OC(=O)c6cccnc6)C(C)(C)[C@@H]5CC[C@]43C)[C@@H]2C1,84.4%,88.2%,74.4%,62.9%,83%,45.3%,40.1%,70.3%,49%,
Cc1ccc2nc(NC(=O)CSc3nc(Nc4ccc([N+](=O)[O-])cc4)c(C#N)c(-c4ccccc4)n3)sc2c1,104%,91.1%,97.9%,78.8%,101%,90.7%,87.9%,116%,97.8%,
COc1cc(/C=C/C(=O)c2ccc(Nc3nc(Nc4ccc(F)cc4)nc(Nc4ccc(Cl)cc4)n3)cc2)cc(OC)c1OC,62.6%,74.1%,70.1%,42.4%,73.9%,78.1%,124%,79.8%,0.996% (active),
Cc1ccc(-c2c(-c3ccccc3)c(=O)oc3ccc(C)cc23)cc1,134%,96.9%,91.9%,79.9%,118%,90.6%,81.1%,97.9%,76.3%,
CCN(CC)CCn1nc2c3c(cccc3c1=O)-c1ccccc1-2,32.8%,40.7%,15.5%,6.26% (active),26.4%,-41.7% (active),18.1%,24.3%,4.13% (active),
CCN(CC)CCN1C(=O)c2c(c(C)c3c(oc4cc(O)ccc43)c2C)C1=O,108%,103%,86.9%,69.2%,-92.3% (active),49.5%,-92.5% (active),101%,-33.6% (active),
CCOC(=O)/C=C/c1cc2cc(-c3csc4ccccc34)ccc2[nH]1,101%,72.7%,91.8%,36.2%,121%,90.8%,69.4%,89.8%,12.2%,
CC(=O)N1N=C(c2ccc(Nc3nc(Nc4ccc(F)cc4)nc(Nc4ccc(F)cc4)n3)cc2)CC1c1cccc([N+](=O)[O-])c1 (centres undefined),62.5%,90.2%,98.1%,73%,104%,93%,124%,78.9%,8.35% (active),
Cc1c2c(c(C)c3c1oc1cc(O)ccc13)C(=O)N(CCN1CCCCC1)C2=O,105%,101%,85.9%,74.9%,96.7%,84.3%,76.3%,106%,80.4%,
O=[N+]([O-])c1ccc(-c2cc(-c3ccc(Nc4nc(Nc5ccc(Cl)cc5)nc(Nc5ccc(Cl)cc5)n4)cc3)no2)cc1,72.4%,92.9%,97.6%,78.8%,105%,94.5%,115%,88.2%,-19.7% (active),
c1cc2ccc3cc2cc1CNCCOCCNCc1ccc2ccc(cc2c1)CNCCOCCNC3,-63.5% (active),21.4%,-19.9% (active),73.7%,8.5% (active),70%,15.4%,31.7%,4.08% (active),
CCOc1ccccc1-c1cc(-c2cccs2)c(C#N)c(=O)[nH]1,98.4%,97.5%,83.3%,68.8%,110%,95.6%,76.1%,70.2%,92.9%,
COc1ccc(/C=c2\nc3n(-c4ccccc4)c4nc5c6c(sc5c(=N)n4n-3c2=O)CCCC6)cc1,99.4%,67%,86.4%,49.5%,124%,75.1%,72.9%,58.9%,56.3%,
CNC(=O)NCC1OC(n2cnc3c(NC(=O)Nc4ccccc4)ncnc32)C(O[Si](C)(C)C(C)(C)C)C1CC(=O)N(C)OC (centres undefined),-4.44% (active),21.4%,16.8%,-6.83% (active),7.05% (active),11.4%,43%,45.6%,-11.7% (active),
Cc1c(C)c2c(c(C)c1OCC(=O)O)CC[C@@](C)(CCC[C@@H](C)CCC[C@@H](C)CCCC(C)C)O2,-26.6% [50 µM] (active),32.3% [50 µM],-32.3% [50 µM] (active),32.6% [50 µM],-0.128% [50 µM] (active),-31.9% [50 µM] (active),7.85% [50 µM] (active),-37.5% [50 µM] (active),-1.22% [50 µM] (active),
NC1=NCc2nc3ccccc3c(=O)n2C1,92.8%,107%,98%,70.1%,106%,99.5%,92.7%,110%,91.2%,
COc1ccc(-c2nc(SC(C)C)nc(NNC(N)=S)c2C#N)cc1,48.7%,65.7%,55.1%,64.3%,72.9%,72.1%,42.3%,50.2%,32.1%,
